# Only a selection was taken, and hits are over-represented in it overall.
# RECQ1 inh = qHTS Assay for Inhibitors of RecQ-Like Dna Helicase 1 (RECQ1); ATP-dependent DNA helicase Q1 (Homo sapiens), P46063; RECQ1 DNA unwinding, red fluorescence kinetic read; 240,000 tested, 0.54% active; Potency, µM (series often up to 57.3 µM), without a hit: at the highest dose activity, negative = inhibition, hits mostly inhibitors; AID 2549, 2010;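 note: plate controls were vehicle for no effect and no enzyme for full effect; nearly all actives have a fitted effect of over 30% in size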
#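 50 nM RECQ1T1 preincubated 15 min with compound in Tris pH 8.0 buffer with MgCl2, DTT, Tween-20 and 2.5 ug/ml poly(dI-dC); started with 200 nM TAMRA/BHQ-2 forked duplex and 2 mM ATP. Unwinding read as fluorescence (525/598 nm), two reads 2 h apart.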
# APE1 inh-1 = qHTS Assay for Inhibitors of the Human Apurinic/apyrimidinic Endonuclease 1 (APE1); 350,000 tested, 0.35% active; DNA repair nuclease/redox regulator APEX1 (Homo sapiens), P27695; recombinant APE1, TAMRA/BHQ-2 abasic DNA cleavage fluorescence; AID 2517, 2012; Potency, µM (titrated, usually from 65.8 µM), for the others: at the top dose activity change, negative = inhibition, usual class: inhibitors;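 note: plate controls were vehicle for no effect and reference inhibitor for full effect; nearly all actives have a fitted effect of over 55% in size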
#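 Activity was derived from the fluorescence gain between first and third kinetic reads (60 s intervals, ex 525/em 598 nm) after 50 nM THF-abasic TAMRA/BHQ-2 duplex was added to 0.75 nM APE1 preincubated 15 min with compound.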
# TDP1 block = qHTS Assay for Inhibitors of Tyrosyl-DNA Phosphodiesterase (TDP1). recombinant TDP1, AlphaScreen DNA substrate cleavage. Potency, µM (highest dose often 130 µM), without a hit: top-dose activity change, negative = inhibition, actives largely listed as inhibitors. 350,000 tested, 0.28% active. AID 485290, 2010; note: nearly all actives have a fitted effect of over 40% in size
#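 Enzyme-compound mixtures sat 15 min at room temperature, followed by a 5 min reaction with 15 nM final substrate and 10 min with AlphaScreen beads. Recombinant human Tdp1 was used at 1 nM final.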
# BLM inh = qHTS Assay for Inhibitors of Bloom's syndrome helicase (BLM); 350,000 tested, 0.2% active; recombinant BLM DNA unwinding, fluorescence dequenching; Potency, µM (titrated, usually from 56.1 µM), for inactives: at the top dose activity change, negative = inhibition, usual class: inhibitors;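 note: plate controls were vehicle for no effect and no enzyme for full effect; nearly all actives have a fitted effect of over 35% in size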
# KDM4E inh = qHTS Assay for Inhibitors of Human Jumonji Domain Containing 2E (JMJD2E); JMJD2E catalytic domain, FDH-coupled NADH fluorescence (FDH is formaldehyde dehydrogenase); Potency, µM (series often up to 57.1 µM), for inactives: top-dose activity change, negative = inhibition, most hits filed as inhibitors; 230,000 tested, 1.6% active; active = well fitted inhibition curve with a large enough effect, not every such curve was filed as active; inconclusive = small, poorly fitted or top-dose-only effect, or another doubt; inactive = no such curve, though single readings can be large or run the other way;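 note: 0% = wells with enzyme and -100% = buffer wells without enzyme; nearly all actives have a fitted effect of over 50% in size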
# L3MBTL1 inh = qHTS Assay for the Inhibitors of L3MBTL1; Lethal(3)malignant brain tumor-like protein 1 (Homo sapiens), Q9Y468; AlphaScreen L3MBTL1–H3K9me1 peptide binding; Potency, µM (doses to about 57.1 µM), without a hit: at the top dose activity, negative = inhibition, hits mostly inhibitors; 230,000 tested, 0.66% active; note: nearly all actives have a fitted effect of over 60% in size
#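 First, the protein-peptide complex forms for 30 min at room temperature (L3MBTL1 50 nM, biotinylated H3K9me1 peptide 75 nM). Next, compounds are pin-transferred and incubated 30 min. Finally, AlphaScreen beads are added and read after 30 min.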
# DNA dye displace = Counterscreen for APE1 Inhibitors: Fluorescent Dye Displacement Assay; shares compounds with APE1 inh-1; DNA fluorescent dye displacement counterscreen, fluorescence; Potency, µM (doses to about 28.5 µM), inactives show at the top dose activity change, negative = inhibition, hits mostly inhibitors; 480 tested, 7% active;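 note: loss of thiazole orange fluorescence as the dye is displaced from duplex DNA; 0% = ThO with dsDNA and no compound and -100% = ThO without dsDNA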
# Endo IV inh = Counterscreen for APE1 Inhibitors: qHTS Assay for Inhibitors of Endonuclease IV; Potency, µM (top dose mostly 27.1 µM), for inactives: top-dose activity change, negative = inhibition, usual class: inhibitors; shares compounds with APE1 inh-1; 560 tested, 4% active; AID 2565, 2010; E. coli Endo IV, fluorogenic AP-site DNA cleavage;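 note: plate controls were uninhibited enzyme wells for no effect and no enzyme buffer wells for full effect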
# APE1 inh-2 = Confirmation qHTS Assay for Inhibitors of the Human Apurinic/apyrimidinic Endonuclease 1 (APE1). shares compounds with APE1 inh-1. purified APE1, fluorogenic abasic-site DNA cleavage. Potency, µM (titrated, usually from 57.1 µM), without a hit: at the top dose activity change, negative = inhibition, most hits filed as inhibitors. 750 tested, 44% active; note: nearly all actives have a fitted effect of over 30% in size
# APE1 FP = qHTS FP-Based Assay for Inhibitors of the Human Apurinic/apyrimidinic Endonuclease 1 (APE1). shares compounds with APE1 inh-1. 480 tested, 7% active. Potency, µM (titrated, usually from 28.5 µM), inactives show at the top dose activity, negative = inhibition, most hits filed as inhibitors. AID 2573, 2010. APE1 binding to TAMRA-labelled double-stranded DNA, fluorescence polarization displacement
# An asterisk follows results filed as active; ? = inconclusive; · = no result shown; ! = a repeat was not active; [ ] = dose if it differs, or a comment. Unless noted, calls come from the whole dose curve; as a rule, active = well fitted curve in the direction sought with a large enough effect; inconclusive = small, poorly fitted or top-dose-only effect, or another doubt; inactive = no such curve, though single readings can be large; an effect the other way counts as inactive or inconclusive. Unless noted, % is set by controls: 0 for no effect and ±100 for the full control effect; potency is the fitted concentration of half-maximal effect.
SMILES,RECQ1 inh,APE1 inh-1,TDP1 block,BLM inh,KDM4E inh,L3MBTL1 inh,DNA dye displace,Endo IV inh,APE1 inh-2,APE1 FP
COc1ccc(NS(=O)(=O)c2ccccc2C(=O)O)cc1,·,·,3%,·,·,·,·,·,·,·
O=C(NCc1ccc2c(c1)OCO2)c1ccc2c(c1)N(Cc1c(F)cccc1Cl)C(=O)c1ccccc1S2,·,·,5%,-2%,·,·,·,·,·,·
COc1ccc(O)c(-c2nc3ccccc3c(=O)n2Cc2ccccc2)c1,·,·,2%,·,·,·,·,·,·,·
O=C(CCc1n[nH]c(=O)[nH]c1=O)N/N=C/c1ccco1,-13%,20µM*,22µM*,-15%,17%,-6%,-11%,-5%,18µM*,?
CCOC(=O)c1sc2nc3c(SCCC(=O)O)cc(C(=O)c4cc(OC)ccc4O)cn3c(=O)c2c1C,?,1.6µM*,·,?,?,?,?,11%,2.2µM*,?
CC(=O)c1cc(O)c2ccccc2c1O,-6%,-8%,10%,-14%,14µM*,-27%,·,·,·,·
CCOC(=O)NC1(NC(C)C)Oc2ccccc2O1,-21%,22µM*,-7%,0%,?,·,-5%,4%,?,0%
CC(N=Cc1cccc(O)c1O)c1ccccc1 (stereo not given),22µM*,14µM*,?,-10%,14µM*,·,5%,13%,-7%[24.4 µM],-3%
N#C/C(=C\c1ccncc1)c1nc2ccccc2[nH]1,-1%,0%,8%,-9%,?,-29%,·,·,·,·
CC(C)(C)n1ncc2c(=O)n(Cc3ccc(F)c(C(F)(F)F)c3)cnc21,·,-9%,·,·,·,·,·,·,·,·
CC(N=Cc1cc([N+](=O)[O-])ccc1O)c1ccccc1 (stereo not given),-1%,3%,3%,1%,-12%,·,·,·,·,·

# Bioassay records (PubChem BioAssay)
